High-throughput results (PubChem)
HT1080 IDH1KD tx – HT-1080 IDH1 knockdown cell toxicity (counter line). HT-1080 IDH1 knockdown viability, ATP luminescence, 48 h. Potency, µM (series often up to 46.1 µM), usual class: cytotoxic. 360,000 compounds, 2% hits
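% activity derives from luminescence (CellTiter-Glo), normalised to DMSO and no-cell wells. HT-1080-IDH1KD cells, 750/well, had 48 h compound exposure at 37 °C.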
ELG1 DNA repair – ELG1-dependent DNA repair inhibition; HEK293T ELG1-luciferase reporter, luminescence, 16 h; DNA damage induced by 5-fluorouridine; Potency, µM (top dose mostly 46.1 µM), usual class: inhibitors; 330,000 compounds, 2.3% hits; AID 504467; also: nearly all actives have a fitted effect of over 55% in size
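DMSO vehicle served as the neutral condition. Each well held 2,000 cells given 5-fluorouridine plus compound; after 16 hr at 37 °C/5% CO2, ONE-Glo was added and luciferase measured 30 min later.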
DT40 TDP1 CPT – growth inhibition of DT40 Tdp1-/-;hTDP1 cells with camptothecin (screen for TDP1 inhibitors); 420,000 compounds, 12% hits; Potency, µM (top dose mostly 46.2 µM), hits mostly inhibitors; chicken DT40 Tdp1-/-;hTDP1 cells + 20 nM CPT, ATP luminescence, 48 h; also: nearly all actives have a fitted effect of over 55% in size
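Cell growth measured by CellTiter-Glo luminescence after a minimum 48 h, 37 C compound exposure with 20 nM CPT in Tdp1-knockout DT40 cells stably expressing hTDP1, seeded 400/well; qHTS titration format.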
TDP1 cell noCPT – qHTS for Inhibitors of human tyrosyl-DNA phosphodiesterase 1 (TDP1): qHTS in cells in absence of CPT; DT40 Tdp1-/- hTDP1 cells, no CPT, ATP luminescence, 48 h; Potency, µM (series often up to 46.2 µM), actives largely listed as inhibitors; 420,000 compounds, 15% hits; AID 686978, 2013; also: nearly all actives have a fitted effect of over 55% in size
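A cellular qHTS used chicken DT40 cells lacking endogenous Tdp1 but carrying stably transfected human TDP1. Compounds were applied without camptothecin, and cell growth kinetics were judged by ATP-dependent luminescence after ≥48 hr.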
HT1080NT lethal – kills 2HG-producing HT-1080-NT fibrosarcoma cells; Potency, µM (doses to about 46.1 µM), actives largely listed as cytotoxic; 360,000 compounds, 1.6% hits; HT-1080-NT fibrosarcoma viability, CellTiter-Glo ATP luminescence, 48 h;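 also: NT is the 2HG producing partner of a matched IDH1 knockdown line; nearly all actives have a fitted effect of over 55% in size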
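Fibrosarcoma NT cells, 750 per well in 5% FBS RPMI, were exposed to compound for 48 hours. Viability: CellTiter-Glo luminescence.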
IL1B secr inh – inhibitors of inflammasome signaling (IL-1 beta secretion). activity change, % at 57.5 µM. 360,000 compounds, 4.7% hits. AID 743279. THP-1 LPS/ATP IL-1B secretion, AlphaLISA, 16 h; active compounds read low; in the data active = activity change below about -50%; inconclusive = mostly about -30% to -49%
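THP-1 cells pretreated 1 hr with compounds (up to 57.5 uM final), then stimulated with LPS (250 ng/mL final) plus ATP (1.25 mM final); secreted IL-1B measured by AlphaLISA after 16 hr, decreased signal indicating inhibition.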
A number is an active result; n = inactive; u = inconclusive; x = no result shown; ! = a repeat was not active; [ ] = dose if it differs, or a comment. Shown are actives, neighbours in structure and some others; about 19% of the full set was active somewhere. Unless noted, calls follow the shape of the dose curve; as a rule, active = well fitted curve in the direction sought with a large enough effect; inconclusive = small, poorly fitted or top-dose-only effect, or another doubt; inactive = no such curve, though single readings can be large; an effect the other way counts as inactive or inconclusive.

SMILES | HT1080 IDH1KD tx | ELG1 DNA repair | DT40 TDP1 CPT | TDP1 cell noCPT | HT1080NT lethal | IL1B secr inh
COCC(C)n1c(C)cc(C(=O)CN2C(=O)NC3(CCCCC3C)C2=O)c1C (configuration not stated) | n | n | u | 21µM | n | n
O=C1NC(Cc2ccc(O)cc2)c2nc3ccc(Cl)cc3c(=O)n2-c2ccc(Cl)cc21 (configuration not stated) | x | n | x | x | x | x
COCC(=O)Nc1cc(C(=O)NC2C3CC4CC2CC(O)(C4)C3)cc2nc(-c3ccccc3)n(C)c12 (configuration not stated) | x | x | n | n | x | x
CCn1c(=O)cc(OCC(=O)N2CCN(c3cccc(Cl)c3)CC2)c2ccccc21 | x | x | 23µM | 15µM | x | x
O=C(COc1ccccc1)N1CCN=C1SCc1ccc(F)cc1 | n | n | n | n | n | -97.2
CSc1ccc(CNC(=O)CCn2ccc3cc(S(=O)(=O)N4CCC(C)CC4)ccc32)cc1 | x | x | 20.6µM | u | x | x
COc1ccc(C(=O)C(C)OC(=O)COc2ccccc2)cc1 (configuration not stated) | n | n | n | n | n | n
COc1cccc(C(=O)/C=C/c2ccc(SC)cc2)c1 | u | n | u | u | n | n
CCn1ccc2cc(S(=O)(=O)N3CCC(C(=O)NCC(C)c4ccccc4)CC3)ccc21 (configuration not stated) | x | x | 23.1µM | u | x | x
COc1ccc(Cc2nnc(NC(=O)CS(=O)(=O)Cc3ccccc3)s2)cc1 | n | x | n | n | n | n
O=C(Nc1nnc(-c2cccnc2)o1)c1cccc([N+](=O)[O-])c1 | x | 18.3µM | x | x | x | x
Clc1ccc(-c2csc3ncnc(Sc4nnnn4-c4ccccc4)c23)cc1 | x | x | 3.5µM | 2µM | x | x
CN(C)c1cccc(C(=O)OCCNC(=O)c2cccc(S(=O)(=O)N3CCOCC3)c2)c1 | n | 7.3µM | u | u | n | n
O=C(NC(=O)N1CCCC1)c1csnn1 | n | n | n | n | n | n
COc1ccc(C2CC(C(F)(F)F)n3nc(C(=O)NCc4c(C)nn(C)c4C)c(Cl)c3N2)cc1 (configuration not stated) | n | u | 1.3µM | 5.2µM | u | n
CC(C)(C)C(=O)Nc1ccccc1N1CCN(C(=O)c2ccc(Cl)cc2)CC1 | n | n | u | u | n | n
O=C(/C=C/c1ccc(Cl)cc1)NC(=S)Nc1ccc(CN2CCOCC2)cc1 | n | n | u | 23µM | n | n
CC(=O)NCCn1c(SCc2ccccc2C)nc2ccccc2c1=O | n | u | u | 16.4µM | n | n
C/C(CC(=O)Nc1ccc2c(c1)OCO2)=N\NC(=O)OC(C)(C)C | n | u | n | n | n | n
CCc1cccc(C)c1NC(=O)CCn1c(=O)c2cccn2c2ccccc21 | x | x | u | 23.1µM | x | x
CSc1ncc(C(=O)Nc2ccccc2C(F)(F)F)c(-c2ccccc2)n1 | x | x | n | n | x | x
CC(C)(C)c1cc(C(F)(F)F)nc(SCCCNC(=O)c2ccco2)n1 | n[9.24 µM] | u | 23.1µM | 20.6µM | n | n
COc1ccccc1C=CC(=O)C=Cc1ccccc1OC | 13µM | x | 4.6µM | 3.3µM | u | -104
CCN(CC)C(=O)CSc1nc(-c2cccs2)cc(-c2cccs2)c1C#N | n | 16µM | 23µM | u | n | n
O=C(CSc1ncnc2ccccc12)Nc1cccc(S(=O)(=O)N2CCCC2)c1 | n | n | u | u | n | n
SMILES | HT1080 IDH1KD tx | ELG1 DNA repair | DT40 TDP1 CPT | TDP1 cell noCPT | HT1080NT lethal | IL1B secr inh
CC(C)c1ccc(NC(=O)Nc2cnccn2)cc1 | 15µM | u | 12µM | 7.3µM | u | n
COc1cc(NC(=O)C2CCCCC2)c(OC)cc1NC(=O)CN1CCCCC1 | n | n | u | 16µM | n | u
CSc1ncc2c(n1)-c1ccccc1N(Cc1ccccc1C)S2(=O)=O | x | x | u | n | x | x
CC(C)(C)NCC(O)CON=C1c2ccccc2-c2ccccc21 (configuration not stated) | 15µM | n | 21µM | u | 18µM | -98
CN(C1CCCCC1)S(=O)(=O)c1ccc(NC(=O)CCC(=O)O)cc1 | n | n | n | n | n | n
O=S1(=O)C[C@H](N2CCOCC2)[C@@H](COCc2ccccc2)N1 | n | x | n | n | n | n
CCOC(=O)c1cc(NC(=O)Cc2ccc(S(=O)(=O)N3CCOCC3)s2)cc(C(=O)OCC)c1 | n | 6.5µM | 23µM | u | n | u
CCn1cc(C(=O)OCC(=O)c2cc(C)n(-c3cccc(C(F)(F)F)c3)c2C)c(=O)c2ccc(C)nc21 | n | u | u | u | n | -66
O=C(Nc1cccc(F)c1)C1CCCN1S(=O)(=O)c1cccc2cccnc12 (configuration not stated) | n | n | 18µM | u | n | n
C[C@@H]1CN([C@@H](C)CO)C(=O)c2cc(Br)cnc2O[C@H]1CN(C)C(=O)Nc1ccc2c(c1)OCO2 | n | x | n | n | n | n
CCCCNc1c(-c2ccc(SC3CCCCC3)cc2)nc2ccccn12 | u | u | 23.1µM | 23.1µM! | u | -73.5!
Cc1c(C)n(Cc2ccccc2)c2ccc(C(=O)NC(C)c3ccccc3)cc12 (configuration not stated) | x | x | 16µM | 16µM | x | x
CCOc1ccc(N2C(=O)C3C(C2=O)C3(c2ccccc2)c2ccccc2)cc1 (configuration not stated) | n | u | 18µM | u | n | n
CCC(c1nnnn1Cc1ccc(OC)cc1)N(CCCO)Cc1cc2cc3c(cc2[nH]c1=O)OCO3 (configuration not stated) | n | u | u | u | n | n
COc1cccc2sc(=NC(=O)CCS(=O)(=O)c3ccc(C)cc3)n(C)c12 | n | n | u | 21µM | n | n
CCn1c(C)c(C(C)=O)c(N2CCN(c3cccc(Cl)c3)CC2)nc1=S | n | n | u | u | n | n
COc1ccc(C2=NCC(CSc3nnc(-c4ccc5c(c4)OCO5)o3)S2)cc1 (configuration not stated) | n | u | u | u | n | n
CO/C=C\C=C/c1nnn(-c2ccc(Cl)cc2)n1 | u | u | u | 23µM | n | n
CC1CC(=O)N(CC(=O)N2CCCC2)c2ccccc2S1 (configuration not stated) | n | n | n | n | n | n
COc1cccc(CNC(=O)CSc2nc(=O)n(Cc3ccncc3)c3c2CCC3)c1 | n | n | n | n | n | n
Cc1cc(Oc2ccccc2)nc(C#N)n1 | n | x | n | n | n | x
